Most compounds without a hit are left out; they make up all but 1.5% or so of the library.
FXIIa inh mix: blocks human factor XIIa in pooled compound mixtures. P00748. purified FXIIa, fluorogenic substrate. inhibition, % at 5 µM. 0.2% of 62,000 active;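 note: 0% = enzyme without compound and 100% = no enzyme blank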
SK-BR-3 tox 24h: SK-BR-3 proliferation inhibitors. SK-BR-3 viability, CellTiter-Glo ATP luminescence, 24 h; stronger effect = lower value. viability, % at 10 µM. 0.47% of 41,000 active;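 active = viability at or below the median of all test compounds minus 3 SD, in both replicates if run twice, cut at about 45% in these data; inconclusive = duplicate replicates that disagree with each other; inactive = viability above that cutoff in every replicate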;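 note: 100% = median untreated cell wells and 0% = median positive control drug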
HER2 expr 66K: inhibitors of human Her2 kinase expression. P04626. 0.69% of 65,000 active. SKBR-3 HER2 protein level, AlphaScreen, 18-24 h; stronger effect = lower value. HER2 level % of control, % at 10 µM;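 active = HER2 level under 5% of the carrier-only control; inconclusive = no clear call, values can overlap the other calls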;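 note: 100% = DMSO carrier and 0% = 500 nM PU-H71 HSP90 inhibitor; lower value means stronger loss of Her2 protein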
CatG inh: blocks human cathepsin G enzyme activity; P08311; 0.2% of 62,000 active; purified enzyme, AMC-tetrapeptide fluorescence, pooled mixtures; inhibition, % at 5 µM (by protocol);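 active = inhibition above 20% in each of the two mixture wells holding the compound; inactive = inhibition of 20% or less in either well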;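 note: 0% = enzyme control without mixture and 100% = blank lacking enzyme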
C1s block: human complement C1s inhibition | 0.16% of 62,000 active | P09871 | AID 538 | mean inhibition % of two 10-compound mixtures (stronger effect = higher value), % at 5 µM (by protocol) | purified C1s, fluorogenic AMC substrate, pooled mixtures;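 active = inhibition above 20% in each of the two 10-compound mixture wells holding the compound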;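 note: 0% = enzyme wells lacking compound mixture and 100% = no-enzyme blank wells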
Target sequence (P09871 16-437 limits assumed): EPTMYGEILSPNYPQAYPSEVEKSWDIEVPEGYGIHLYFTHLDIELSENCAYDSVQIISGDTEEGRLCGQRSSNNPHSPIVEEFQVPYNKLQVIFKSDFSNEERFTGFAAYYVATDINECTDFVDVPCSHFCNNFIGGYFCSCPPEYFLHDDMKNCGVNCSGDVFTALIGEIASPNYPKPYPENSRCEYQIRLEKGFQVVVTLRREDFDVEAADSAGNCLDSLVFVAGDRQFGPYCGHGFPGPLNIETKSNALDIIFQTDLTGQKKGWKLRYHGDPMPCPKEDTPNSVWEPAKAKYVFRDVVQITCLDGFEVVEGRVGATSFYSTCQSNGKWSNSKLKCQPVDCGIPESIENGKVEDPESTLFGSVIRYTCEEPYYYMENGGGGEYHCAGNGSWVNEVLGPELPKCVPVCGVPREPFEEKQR
Target sequence (P09871 438-688 limits assumed): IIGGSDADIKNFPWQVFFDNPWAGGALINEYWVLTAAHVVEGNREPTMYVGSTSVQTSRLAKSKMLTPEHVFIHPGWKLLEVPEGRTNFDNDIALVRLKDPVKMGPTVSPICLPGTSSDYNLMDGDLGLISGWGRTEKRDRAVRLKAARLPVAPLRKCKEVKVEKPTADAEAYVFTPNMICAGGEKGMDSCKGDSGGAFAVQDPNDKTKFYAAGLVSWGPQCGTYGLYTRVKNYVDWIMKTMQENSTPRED
FXIa mix inh: blocks human factor XIa in pooled compound mixtures | purified FXIa, fluorogenic substrate | P03951 | 0.19% of 62,000 active | inhibition, % at 5 µM;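 note: each value is inhibition by a whole ten-compound pool holding the compound; 0% = enzyme with no mixture and 100% = wells lacking enzyme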
* hit, by the source's call; u = inconclusive; x = not tested or not shown. Cut-off read from the data, not from the text of the source, unless noted: active = inhibition above about 20% (passing the limit was not always enough); inactive = the rest.

SMILES	FXIIa inh mix	SK-BR-3 tox 24h	HER2 expr 66K	CatG inh	C1s block	FXIa mix inh
CNC(=O)c1ccc(N(Cc2ccccc2)S(C)(=O)=O)cc1	0	90	105	12	1	-6
O=C(CN1CCC(n2nnc3cc(F)ccc32)CC1)NC1CC1	7	x	123	9	11	7
O=C(NCCN1CCOCC1)c1ccc(-c2ccccc2)cc1	-32	x	88	5	-24	-3
COc1ccc(NS(=O)(=O)c2cccc3cccnc23)cc1	3	x	103	7	2	5
O=C(NCc1ccco1)c1cc2sccc2n1Cc1ccccc1	5	154	70	-9	-21	4
CCn1c2ccccc2c2cc(C3C(C#N)=C(N)Oc4n[nH]c(COC)c43)ccc21 (centres undefined)	-2	u	-24*	13	10	2
Cn1nc(CC(=O)Nc2ccc3c(c2)OCCO3)c2ccccc2c1=O	4	69	80	8	15	11
Cc1cc(NC(=O)c2cc3nc(C4CC4)cc(C(F)(F)F)n3n2)no1	10	97	112	14	22*	5
COC(=O)NC1CSCC1OC(=O)c1ccc(Br)cc1 (centres undefined)	-7	87	109	-19	-120	-27
O=C(NCCCc1ccccc1)c1ccncc1	3	93	-5.5*	-4	-8	3
O=C(NCCc1ccccc1)c1noc2c1CCc1ccccc1-2	8	69	82	101*	26*	36*
COc1ccc(N2C(=O)CC(Sc3nnc(-c4ccccc4)o3)C2=O)cc1 (centres undefined)	-12	x	-18*	-1	-20	-1
COc1ccc2c(=O)c3c(=O)n(Cc4ccco4)c(-c4cc(OC)c(OC)c(OC)c4)nc3oc2c1	5	27*	15	-10	-83	-15
CC(NC(=O)c1ccccc1NC(=O)c1ccco1)c1ccccc1 (centres undefined)	7	86	98	8	6	24*
CC(C)N(CCc1ccncc1)C(=O)Nc1ccc(Cl)c(Cl)c1	-5	x	73	10	12	6
COc1ccccc1NC(=O)c1ccc(N)cc1	-16	92	76	13	5	18
Cc1ccc(NC(=O)Cn2c(=O)n(CCCCC(=O)NCc3ccco3)c(=O)c3ccccc32)cc1	14	43*	41	7	10	8
Cc1cc(-n2[nH]c(C)c(C)c2=O)nc(-c2ccccc2O)n1	2	39*	79	10	13	4
C(=N/n1c2ccccc2c2ccccc21)/c1ccco1	0	x	1.7*	-7	-118	-7
N#CC1=C(N)OC2=C(C(=O)CCC2)C1CCc1ccccc1 (centres undefined)	-18	101	75	12	-51	3
NC(=O)C1(N2CCCCC2)CCN(C(=O)Nc2ccccc2C(F)(F)F)CC1	6	80	92	37	25*	22
CCCNC(=O)c1ccc(CNc2c(N3CCC(C(=O)OCC)CC3)c(=O)c2=O)cc1	6	91	87	9	10	10
COc1ccc(CCN2CCC(Nc3nc4ccccc4n3Cc3ccc(F)cc3)CC2)cc1	4	24*	-11*	-8	-10	2
c1ccc2c(c1)C(=Nn1cnnc1)c1ccccc1-2	-1	108	120	-3	-13	5
CCOC(=O)Cn1nnnc1CN(Cc1ccc(OC)cc1)Cc1cc2cc(C)ccc2[nH]c1=O	3	39*	100	-8	-12	5
SMILES	FXIIa inh mix	SK-BR-3 tox 24h	HER2 expr 66K	CatG inh	C1s block	FXIa mix inh
COc1ccc(NC(=O)CN(c2ccc(C)cc2)S(C)(=O)=O)c(OC)c1	-48	x	85	12	14	0
COC(=O)c1sc(S(=O)(=O)N2CCN(c3ccccc3)CC2)c(C(=O)OC)c1C	7	91	-30*	2	-4	0
CC1(C)CC(=O)C=C(NCC2CCCO2)C1 (centres undefined)	11	95	90	-31	-66	-27
CCN(CC)c1ccc2c(Cl)c(Br)c(=O)oc2c1	6	u	-27*	8	-1	6
CCOC(=O)c1c(C)[nH]c(C(=O)OC/C(O)=C(\C#N)c2nc3ccccc3[nH]2)c1C	-5	x	-3.7*	1	-3	9
O=C(CCCNS(=O)(=O)c1ccc(Br)cc1)N1CC[C@@]2(O)CCCC[C@H]2C1	-18	78	119	-2	-3	8
CC(=O)NC(=O)NC1CSCC1OC(C)=O (centres undefined)	0	108	105	14	58*	8
COc1ccc(OC)c(-c2cc(C(=O)Nc3c(C)nn(Cc4ccc(Cl)cc4)c3C)no2)c1	8	95	84	10	11	6
Cc1ccsc1/C=c1\sc2ncnn2c1=O	19	70	75	43*	11	13
CN(Cc1cc2ccccc2[nH]c1=O)C(=O)C1CCCCC1	0	79	82	-5	-72	7
CN(CC(=O)NC1CCCc2ccccc21)S(=O)(=O)c1ccc2c(c1)c(=O)n(C)c(=O)n2C (centres undefined)	26*	x	97	-2	-15	7
Cc1cc(NC(=O)c2cccc(S(=O)(=O)N3CCCCCC3)c2)n(-c2ccccn2)n1	11	x	93	42	43*	3
CCOc1ccc(C2C=C(c3ccc(C)cc3)Nc3ncnn32)cc1 (centres undefined)	-18	88	127	-1	-17	23*
CCC(C)n1c(SCC(=O)NC(=O)Nc2ccc3c(c2)OCCO3)nc2ccccc2c1=O (centres undefined)	1	x	83	2	-7	10
COC(=O)c1sc(=S)sc1C(=O)OC	2	x	83	10	16	16
O=C(Nc1cccnc1)c1cnn2cccnc12	-2	119	162	12	13	4
Cc1ccc2c(c1)C1CCCC3C1N2CC(=O)N3Cc1ccccc1 (centres undefined)	-3	77	x	3	-55	-15
COC(=O)c1cc(Br)c(=O)n(-c2ccccn2)c1	-2	98	107	7	1	-4
COc1ccc(CCn2c(SCC(=O)Nc3cc(C)on3)nc3ccsc3c2=O)cc1OC	22*	x	109	0	6	8
CCc1cc(C(=O)Cc2ccc(F)cc2)c(O)cc1O	17	87	82	7	-1	18
Cc1cc(C)c2nc(Nc3nc(C)cc(=O)[nH]3)nc(C)c2c1	-17	x	0.2*	7	7	1
CC(C)(CC(=O)N1CCN(c2ccc(Cl)cc2)CC1)CC1=NS(=O)(=O)c2ccccc2N1	5	x	96	-1	2	10
CCCn1c(NCc2cc(C)ccc2O)nc2ccccc21	3	73	x	3	-19	0
O=C(CSc1ccc2nnc(-c3cccnc3)n2n1)NCc1ccc2c(c1)OCO2	5	x	-17*	-5	-34	4
CS(=O)(=O)N(CCc1ccccc1)CC(=O)NCC1CCCO1 (centres undefined)	2	94	112	9	19	9
Cc1nnc(SCc2ccccc2F)n1NCc1cccs1	-10	89	106	-18	-152	-17
